According to PubChem BioAssay AID1159580 (chemical genetic matrix, 2015):
In all, about 5,500 compounds went through this assay and about 2,000 (36%) were called active. Not shown: some 18% with an inconclusive outcome. No stated cut-off is given here; in the data, active means normalized growth mostly below about 0.91 (no sharp cut-off); inconclusive means no clear call, values can overlap the other calls; inactive means mostly above about 0.92. The list shows a part of the results.

Assay: chemical genetic growth profiling, strain panel (AID 1159580);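 further: tested at 20 µM; growth read once vehicle control cultures reached saturation at 30 °C; 1 = growth at the plate median or of vehicle wells; lower values mean less growth of the strain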
Details: growth OD

Measured: normalized growth

N[C@@H](CCC(=O)N[C@@H](CS)C(=O)NCC(=O)O)C(=O)O
inactive: S. cerevisiae deletion strains, locus YKL009W, strain mrt4, hits give low values 0.954 | S. cerevisiae deletion strains, locus YKL068W, hits give low values 0.996 | S. cerevisiae deletion strains, locus YKL085W, strain MDH1 (second series), hits give low values 0.979 | S. cerevisiae deletion strains, locus YKL085W, strain MDH1, hits give low values 0.979 | S. cerevisiae deletion strains, locus YKL160W, strain elf1, hits give low values 0.978 | S. cerevisiae deletion strains, locus YKL190W, strain CNB1, hits give low values 0.993 | S. cerevisiae deletion strains, locus YKR001C, strain vps1, hits give low values 0.994 | S. cerevisiae deletion strains, locus YKR026C, strain gcn3, hits give low values 0.987 | S. cerevisiae deletion strains, locus YKR091W, strain srl3, hits give low values 0.985 | S. cerevisiae deletion strains, locus YLL001W, strain dnm1, hits give low values 0.963 | S. cerevisiae deletion strains, locus YLL026W, hits give low values 0.975 | S. cerevisiae deletion strains, locus YLL041C, strain sdh2, hits give low values 1 | S. cerevisiae deletion strains, locus YLR027C, strain aat2, hits give low values 0.97 | S. cerevisiae deletion strains, locus YLR039C, strain RIC1, hits give low values 0.981 | S. cerevisiae deletion strains, locus YLR058C, strain SHM2, hits give low values 0.996 | S. cerevisiae deletion strains, locus YLR102C, strain apc9, hits give low values 0.986 | S. cerevisiae deletion strains, locus YLR113W, strain HOG1, hits give low values 0.97 | S. cerevisiae deletion strains, locus YLR221C, strain rsa3, hits give low values 1 | S. cerevisiae deletion strains, locus YLR258W, strain gsy2, hits give low values 1.01 | S. cerevisiae deletion strains, locus YLR262C, strain YPT6 (second series), hits give low values 1 | S. cerevisiae deletion strains, locus YLR262C, strain YPT6, hits give low values 0.92 | S. cerevisiae deletion strains, locus YLR268W, strain sec22, hits give low values 0.983 | S. cerevisiae deletion strains, locus YLR320W, strain mms22, hits give low values 1.02 | S. cerevisiae deletion strains, locus YLR330W, strain CHS5, hits give low values 0.999 | S. cerevisiae deletion strains, locus YLR342W, strain FKS1 (second series), hits give low values 1.03 | S. cerevisiae deletion strains, locus YLR342W, strain FKS1, hits give low values 0.982 | S. cerevisiae deletion strains, locus YLR357W, strain rsc2, hits give low values 0.973 | S. cerevisiae deletion strains, locus YLR370C, strain arc18, hits give low values 0.985 | S. cerevisiae deletion strains, locus YLR371W, strain rom2, hits give low values 0.979 | S. cerevisiae deletion strains, locus YLR384C, strain iki3, hits give low values 0.98 | S. cerevisiae deletion strains, locus YLR418C, strain cdc73, hits give low values 0.98 | S. cerevisiae deletion strains, locus YML016C, strain PPZ1, hits give low values 1 | S. cerevisiae deletion strains, locus YML032C, strain rad52, hits give low values 0.989 | S. cerevisiae deletion strains, locus YML120C, strain ndi1, hits give low values 0.981 | S. cerevisiae deletion strains, locus YML124C, strain tub3, hits give low values 0.995 | S. cerevisiae deletion strains, locus YMR058W, strain fet3, hits give low values 0.99 | S. cerevisiae deletion strains, locus YMR078C, strain ctf18, hits give low values 0.977 | S. cerevisiae deletion strains, locus YMR125W, strain sto1, hits give low values 1 | S. cerevisiae deletion strains, locus YMR129W, hits give low values 1 | S. cerevisiae deletion strains, locus YMR205C, strain PFK2, hits give low values 0.993 | S. cerevisiae deletion strains, locus YMR223W, strain ubp8, hits give low values 0.985 | S. cerevisiae deletion strains, locus YMR231W, strain pep5, hits give low values 1.02 | S. cerevisiae deletion strains, locus YMR307W, strain GAS1, hits give low values 1.12 | S. cerevisiae deletion strains, locus YNL067W, strain RPL9B, hits give low values 0.969 | S. cerevisiae deletion strains, locus YNL071W, strain lat1, hits give low values 1.01 | S. cerevisiae deletion strains, locus YNL128W, strain TEP1, hits give low values 0.963 | S. cerevisiae deletion strains, locus YNL183C, strain NPR1, hits give low values 0.97 | S. cerevisiae deletion strains, locus YNL209W, strain ssb2, hits give low values 1.01 | S. cerevisiae deletion strains, locus YNL233W, strain BNI4, hits give low values 0.989 | S. cerevisiae deletion strains, locus YNL248C, strain rpa49, hits give low values 1.03 | S. cerevisiae deletion strains, locus YNL250W, strain rad50, hits give low values 0.987 | S. cerevisiae deletion strains, locus YNL271C, strain bni1, hits give low values 0.982 | S. cerevisiae deletion strains, locus YNL298W, strain CLA4, hits give low values 0.986 | S. cerevisiae deletion strains, locus YNL307C, strain MCK1, hits give low values 0.99 | S. cerevisiae deletion strains, locus YNL322C, strain KRE1 (second series), hits give low values 0.998 | S. cerevisiae deletion strains, locus YNR049C, strain mso1, hits give low values 0.996 | S. cerevisiae deletion strains, locus YNR052C, strain pop2, hits give low values 0.988 | S. cerevisiae deletion strains, locus YOL006C, strain TOP1, hits give low values 0.986 | S. cerevisiae deletion strains, locus YOL012C, strain htz1 0.759 | S. cerevisiae deletion strains, locus YOL147C, strain pex11, hits give low values 0.995 | S. cerevisiae deletion strains, locus YOR001W, strain rrp6, hits give low values 0.971 | S. cerevisiae deletion strains, locus YOR061W, strain CKA2, hits give low values 0.993 | S. cerevisiae deletion strains, locus YOR069W, strain VPS5, hits give low values 1 | S. cerevisiae deletion strains, locus YOR070C, strain gyp1, hits give low values 1.02 | S. cerevisiae deletion strains, locus YOR080W, strain dia2, hits give low values 0.988 | S. cerevisiae deletion strains, locus YOR083W, strain WHI5, hits give low values 0.973 | S. cerevisiae deletion strains, locus YOR106W, strain vam3, hits give low values 0.987 | S. cerevisiae deletion strains, locus YOR136W, strain idh2, hits give low values 0.993 | S. cerevisiae deletion strains, locus YOR144C, strain elg1, hits give low values 0.995 | S. cerevisiae deletion strains, locus YOR184W, strain ser1, hits give low values 0.989 | S. cerevisiae deletion strains, locus YOR231W, strain MKK1, hits give low values 0.966 | S. cerevisiae deletion strains, locus YOR265W, strain rbl2, hits give low values 0.996 | S. cerevisiae deletion strains, locus YOR270C, strain vph1, hits give low values 1.03 | S. cerevisiae deletion strains, locus YOR290C, strain snf2, hits give low values 1.01 | S. cerevisiae deletion strains, locus YOR316C, strain cot1, hits give low values 0.998 | S. cerevisiae deletion strains, locus YPL051W, strain arl3, hits give low values 0.993 | S. cerevisiae deletion strains, locus YPL078C, strain atp4, hits give low values 0.972 | S. cerevisiae deletion strains, locus YPL106C, strain sse1, hits give low values 0.985 | S. cerevisiae deletion strains, locus YPL240C, strain hsp82, hits give low values 1.01 | S. cerevisiae deletion strains, locus YPL241C, strain CIN2, hits give low values 0.993 | S. cerevisiae deletion strains, locus YPL256C, strain CLN2, hits give low values 0.913 | S. cerevisiae deletion strains, locus YPR119W, strain clb2, hits give low values 0.988 | S. cerevisiae deletion strains, locus YPR141C, strain kar3, hits give low values 0.981 | S. cerevisiae deletion strains, locus YPR163C, strain tif3, hits give low values 0.996 | S. cerevisiae deletion strains, locus YPR167C, strain met16, hits give low values 0.98 | S. cerevisiae deletion strains, strain wtn01, hits give low values 0.984 | S. cerevisiae strains, strain wild type, hits give low values 0.998
